This passage reports inhibition results from PubChem BioAssay AID2073 (Sanford-Burnham Center for Chemical Genomics, 2009).

Hit rate of the full screen: of about 290,000 compounds, about 570 (0.2%) were called active. About 1% were inconclusive and are not listed. Rule as the data show it: active = inhibition mostly above about 51% (no sharp cut-off); inconclusive = no clear call, values can overlap the other calls; inactive = mostly below about 53%. Shown is part of a subset that was picked to be rich in actives.

Broadly, the inhibition is the relative decrease from the control value, in per cent.

The experiment deals with Voltage-dependent N-type calcium channel subunit alpha-1B (Homo sapiens) (UniProt Q00975). Description: disruptors of CaV2.2 binding to Mint1 – biochemical, HTRF (AID 2073). The settings on record: HTRF protein-protein interaction, Mint1-CaV2.2, at 20 µM, stronger effect = higher value.
[1] abbreviates: measured here: average of repeat tests.

Chain of Voltage-dependent N-type calcium channel subunit alpha-1B (Homo sapiens) (Q00975 whole entry, looked up): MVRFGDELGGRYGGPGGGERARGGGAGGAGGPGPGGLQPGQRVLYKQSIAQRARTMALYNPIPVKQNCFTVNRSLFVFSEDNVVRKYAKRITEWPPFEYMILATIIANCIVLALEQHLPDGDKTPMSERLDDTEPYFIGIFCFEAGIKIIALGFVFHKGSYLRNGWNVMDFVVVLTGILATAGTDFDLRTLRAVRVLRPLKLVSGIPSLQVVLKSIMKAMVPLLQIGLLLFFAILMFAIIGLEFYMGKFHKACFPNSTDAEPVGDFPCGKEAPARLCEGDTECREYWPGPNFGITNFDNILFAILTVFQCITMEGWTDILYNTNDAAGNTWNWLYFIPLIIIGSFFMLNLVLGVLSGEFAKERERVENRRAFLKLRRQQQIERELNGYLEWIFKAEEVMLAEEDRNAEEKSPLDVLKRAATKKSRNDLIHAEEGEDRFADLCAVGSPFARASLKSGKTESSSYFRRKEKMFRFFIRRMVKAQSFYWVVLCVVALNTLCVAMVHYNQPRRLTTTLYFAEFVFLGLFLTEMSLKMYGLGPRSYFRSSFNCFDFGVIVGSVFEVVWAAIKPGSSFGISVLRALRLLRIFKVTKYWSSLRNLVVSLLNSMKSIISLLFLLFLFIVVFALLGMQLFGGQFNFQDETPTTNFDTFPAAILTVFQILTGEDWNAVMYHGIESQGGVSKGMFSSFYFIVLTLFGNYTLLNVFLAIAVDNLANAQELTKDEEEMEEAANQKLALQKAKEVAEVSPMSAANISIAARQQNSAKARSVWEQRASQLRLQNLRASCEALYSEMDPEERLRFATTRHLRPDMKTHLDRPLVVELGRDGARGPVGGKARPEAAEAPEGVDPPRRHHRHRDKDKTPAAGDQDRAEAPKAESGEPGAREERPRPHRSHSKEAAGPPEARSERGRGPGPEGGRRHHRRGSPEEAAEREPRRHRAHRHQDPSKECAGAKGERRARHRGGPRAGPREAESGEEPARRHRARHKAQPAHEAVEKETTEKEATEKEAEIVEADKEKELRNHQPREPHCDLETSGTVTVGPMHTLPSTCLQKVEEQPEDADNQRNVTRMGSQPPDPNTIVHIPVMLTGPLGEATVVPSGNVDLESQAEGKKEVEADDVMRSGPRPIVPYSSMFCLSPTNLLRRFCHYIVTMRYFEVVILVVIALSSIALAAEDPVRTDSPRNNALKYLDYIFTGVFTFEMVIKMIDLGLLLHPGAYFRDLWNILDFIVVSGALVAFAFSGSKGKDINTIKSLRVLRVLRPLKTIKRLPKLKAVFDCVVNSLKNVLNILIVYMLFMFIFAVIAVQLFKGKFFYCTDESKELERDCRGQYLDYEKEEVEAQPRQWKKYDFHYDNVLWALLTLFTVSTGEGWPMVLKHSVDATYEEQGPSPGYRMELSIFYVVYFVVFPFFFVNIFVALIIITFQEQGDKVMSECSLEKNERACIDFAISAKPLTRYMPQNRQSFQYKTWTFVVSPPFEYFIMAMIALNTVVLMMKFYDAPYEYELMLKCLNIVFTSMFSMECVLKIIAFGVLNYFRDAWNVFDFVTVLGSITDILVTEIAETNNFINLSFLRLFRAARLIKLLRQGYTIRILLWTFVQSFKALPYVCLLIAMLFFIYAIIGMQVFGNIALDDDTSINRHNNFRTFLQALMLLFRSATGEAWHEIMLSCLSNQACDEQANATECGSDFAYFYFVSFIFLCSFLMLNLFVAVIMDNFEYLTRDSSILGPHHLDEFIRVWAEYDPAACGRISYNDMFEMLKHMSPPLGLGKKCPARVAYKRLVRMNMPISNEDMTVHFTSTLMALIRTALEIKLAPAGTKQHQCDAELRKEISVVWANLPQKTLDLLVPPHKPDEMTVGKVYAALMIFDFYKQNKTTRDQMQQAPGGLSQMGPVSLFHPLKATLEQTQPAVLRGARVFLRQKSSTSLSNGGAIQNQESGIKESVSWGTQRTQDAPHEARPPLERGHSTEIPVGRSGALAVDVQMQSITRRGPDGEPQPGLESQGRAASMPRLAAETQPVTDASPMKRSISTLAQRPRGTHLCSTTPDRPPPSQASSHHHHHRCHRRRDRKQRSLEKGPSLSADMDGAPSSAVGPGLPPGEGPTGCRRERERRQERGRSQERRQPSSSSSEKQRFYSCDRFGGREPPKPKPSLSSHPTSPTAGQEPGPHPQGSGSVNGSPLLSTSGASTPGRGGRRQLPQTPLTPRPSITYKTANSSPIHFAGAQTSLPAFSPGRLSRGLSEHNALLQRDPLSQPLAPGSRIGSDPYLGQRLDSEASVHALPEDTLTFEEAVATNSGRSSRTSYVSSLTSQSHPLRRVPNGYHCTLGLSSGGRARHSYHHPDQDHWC

With `C[C@H]1c2cccc(O)c2C(O)=C2C(=O)[C@]3(O)C(O)=C(C(N)=O)C(=O)[C@@H](N(C)C)[C@@H]3[C@@H](O)[C@@H]21`, the inhibition is 13.4% (inactive).

Turning to `COc1ccc(CCN(C(=S)Nc2ccccc2)C2CC(=O)N(c3ccccc3)C2=O)cc1` (stereo unspecified), the inhibition was 6.3% (inactive).

For the molecule `O=C(Nc1nc2ccccc2s1)c1cccc(S(=O)(=O)N2CCc3ccccc32)c1`, the inhibition was 8.8% (inactive).

As to `CCOC(=O)c1ccc(N=c2scc(C)n2CC)cc1`, the inhibition was 3.7% (inactive).

With `Cc1[nH][nH]c(=O)c1C(c1ccc(-c2ccc(Cl)cc2Cl)o1)c1c(C)[nH][nH]c1=O`, the inhibition is 2% (inactive).

Take `CC1CCN(CC(=O)Nc2cccc(Cl)c2)CC1`: the inhibition was -2.2% (inactive).

In the case of `Cc1cc([N+](=O)[O-])c2c(c1C)C1C=CCC1C(c1ccccn1)N2` (stereo unspecified), the inhibition was 42.9% (inactive).

As to `Cc1cc(Br)ccc1OCCN1CCCC1`, the inhibition was 1.2% (inactive).

`Cc1cccc(Oc2sc(C(=O)c3ccccc3)c(N)c2C#N)c1C`: the inhibition was 4.2% (inactive).

Regarding `O=C1c2ccccc2C(=O)N1c1ccc(-c2nc3ccccc3o2)cc1`, the inhibition is 67.9% (active).

For the molecule `Cc1onc(-c2ccccc2)c1C(=O)OCC(=O)NCc1ccc(F)cc1`, the inhibition was -0.7% (inactive).

Regarding `COc1ccc(CNC(=O)Cc2cn(C)c3ccccc23)c(OC)c1`, the inhibition was 5.9% (inactive).

`NNC(=O)c1oc2nc(-c3ccccc3)cc(-c3ccccc3)c2c1N`: the inhibition is 18.4% (inactive).

In the case of `Cc1ccc(C(=O)NCCSc2ccccc2)cc1S(=O)(=O)Nc1ccccc1`, the inhibition is -1.8% (inactive).

Turning to `CCCOC(=O)/C(=C\C=C\c1ccccc1)NC(=O)c1ccccc1`, the inhibition was -6.3% (inactive).

Turning to `COCCn1c(SCc2cccnc2)nnc1-c1c[nH]c2ccccc12`, the inhibition was -0.4% (inactive).

Take `Cc1c(Cl)sn(-c2ccc(Cl)cc2)c1=O`: the inhibition is 79.2% (active).

With `COc1ccc(C2(C)NC(=O)N(CC(=O)Nc3ccc(S(=O)(=O)N4CCCC4)cc3)C2=O)cc1` (stereo unspecified), the inhibition was 4.9% (inactive).

With `CC(C)CNc1nc(Oc2ccc(=O)[nH]n2)nc(N2CCOCC2)n1`, the inhibition was -12.9% (inactive).

Turning to `CN(C)C(=O)CCC(=O)N1CCCC(N2CCN(c3cccc(C(F)(F)F)c3)CC2)C1` (stereo unspecified), the inhibition is 5.4% (inactive).

With `Cc1ccccc1NC(=O)c1c(C)[nH]c(=S)c(C#N)c1-c1ccco1`, the inhibition is 50.9% (active).

In the case of `CCOC(=O)N1CCC(C(=O)NNC(=O)c2ccc(Cl)cc2Cl)CC1`, the inhibition was 6.9% (inactive).

For `Fc1ccc(C2=Nc3cccc4cccc(c34)N2)cc1`, the inhibition is -8.3% (inactive).

As for `Cc1ccc(NS(=O)(=O)c2cc([N+](=O)[O-])ccc2N/N=C/c2sc(N3CCOCC3)nc2-c2ccccc2)c(C)c1`, the inhibition was 31.1% (inactive).

For `Oc1c(/C=C/C=C/C=Nc2ccccc2)sc(=S)n1Cc1ccccc1`, the inhibition is 50.6% (active).

With `Oc1ccc(N=C/C=C/c2cccc(Br)c2)cc1-c1nc2ccccc2s1`, the inhibition is 66.6% (inactive). The inhibition under setting [1] was 5%.

As to `Cc1ccc2c(CN3CCN(Cc4ccccc4)CC3)cc(=O)oc2c1C`, the inhibition is 6.6% (inactive).

Regarding `CN1/C(=C/C(=O)C2CC2)C(C)(C)c2ccccc21`, the inhibition is 3.3% (inactive).

Consider `CCOC(=O)c1c(N2C(=O)C=CC2=O)sc(C)c1C`, for which the inhibition is 65.5% (active).

With `CC1(C)CC(=O)C=C(NNC(=O)C2CCCCC2)C1`, the inhibition was 1.6% (inactive).

Regarding `CCCCP(=O)(CCCC)Cc1ccccc1`, the inhibition is -0.8% (inactive).

Turning to `COc1ccc(OC)c(C(=O)NC(CC(N)=O)c2ccc(NCC3CC3)c([N+](=O)[O-])c2)c1` (stereo unspecified), the inhibition is -4.2% (inactive).

In the case of `CC(=O)c1ccc(N2CCN(C(=O)c3nn(C)c4c3CS(=O)(=O)c3ccccc3-4)CC2)cc1`, the inhibition was 9% (inactive).

In the case of `O=C(CCNC(=O)N1CCn2c1nc1ccccc12)NCc1ccccc1`, the inhibition is -1.3% (inactive).

As to `Cc1nn(C)c(C)c1CS(=O)(=O)c1ccccc1`, the inhibition was -4% (inactive).

Regarding `COC(=O)c1c(NC(=O)COC(=O)c2ccc(NC(=O)CC#N)cc2)sc2c1CCCCC2`, the inhibition is 78.4% (active).

For `O=C(Nc1ccc2c(c1)nc1n2CCN(C2CCCCC2)C1)NC1CCCCC1`, the inhibition was 11.3% (inactive).

Consider `CC(=O)c1cccc(NC(=O)NNC(=O)c2ccc(-c3ccccc3)cc2)c1`, for which the inhibition was 22.1% (inactive).

On to `O=C(OCc1cc(=O)n2c(n1)sc1ccccc12)c1ccc(O)cc1O`, for which the inhibition was 60.2% (active).

As to `CCOc1ccccc1N1CSC2=C(C#N)C(c3c(OC)ccc4ccccc34)CC(=O)N2C1` (stereo unspecified), the inhibition was 72.9% (inactive). In addition, the inhibition under setting [1] was determined as 9.7%.

With `O=C(NCCO)c1cccc(Nc2nc(-c3ccccc3)c3cc(Cl)ccc3n2)c1`, the inhibition is 11.1% (inactive).

Turning to `Cc1[nH]n(-c2ccccc2)c(=S)c1C=Nc1ccc([N+](=O)[O-])cc1`, the inhibition is 67% (active).

`CCCCc1[nH]nc2c1C1(C(=O)N(CC)c3ccccc31)C(C#N)=C(N)O2` (stereo unspecified): the inhibition is -5.8% (inactive).

Take `S=C(NCc1cccnc1)NCc1cccnc1`: the inhibition was -3.7% (inactive).

Regarding `O=C(Nc1ccc2oc(-c3ccccc3F)nc2c1)c1ncn[nH]1`, the inhibition was 2.6% (inactive).

In the case of `CN(C)CCNc1c(N)c(=O)oc2ccccc12`, the inhibition was -16.1% (inactive).

Consider `O=C(NN1C(=O)C2CC=C(Cl)CC2C1=O)c1ccncc1` (stereo unspecified), for which the inhibition is 61.5% (active).

As to `CN(Cc1ccccc1F)C(=O)c1ccccc1Sc1ccccc1C#N`, the inhibition is -14.5% (inactive).

For `Cc1c(CC(=O)NCC(=O)NCC(=O)O)c(=O)oc2cc3c(cc12)CCC(C)(C)O3`, the inhibition was 16.3% (inactive).

As to `CCC(=O)Nc1ccc(C(=O)CSc2nc3ccccc3[nH]2)cc1`, the inhibition was 54.5% (active).

Take `Nn1cnnc1N/N=C\c1ccc(-c2ccccc2[N+](=O)[O-])o1`: the inhibition is 62% (active).

In the case of `COC(=O)C1=C(N)Oc2c(oc(CO)cc2=O)C1c1ccccc1F` (stereo unspecified), the inhibition was 0.2% (inactive).

As for `CCOC(=O)c1c(O)cc(C)cc1Nc1ccccc1`, the inhibition was 14.3% (inactive).

On to `COc1ccc(CN(CC(=O)NC(C)C)C(=O)CCC(=O)Nc2nccs2)cc1`, for which the inhibition is 9.7% (inactive).

Consider `C(=C\c1ccco1)/c1nc2ccccc2[nH]1`, for which the inhibition is 65.6% (active).

As for `O=c1nc2c(O)cccn2c2c1c(=O)[nH]c1ccccc12`, the inhibition was 66.4% (active).

`O=C(Nc1ccc(C2=NCCN2)cc1)c1ccc(Cl)c(C(=O)Nc2ccc(C3=NCCN3)cc2)c1`: the inhibition was 36.8% (inactive).

As to `O=c1[nH]c(C2CCCN(S(=O)(=O)c3ccc(F)cc3)C2)nc2c1nnn2Cc1ccccc1` (stereo unspecified), the inhibition was -1% (inactive).

Consider `CCCCc1cc(=O)oc2cc(OCC(=O)N3CCC(C(N)=O)CC3)ccc12`, for which the inhibition is 8.7% (inactive).

As to `CCc1nnc(NC(=O)C2CC(=O)N(c3ccc4c(c3)OCCO4)C2)s1` (stereo unspecified), the inhibition is 3% (inactive).

For the molecule `COc1ccc(N2C(=O)N(Cc3ccccc3F)c3ccccc3S2(=O)=O)cc1`, the inhibition is -1.5% (inactive).

For `N#Cc1c(N)sc(=S)c2c1CCN(Cc1ccccc1)C2`, the inhibition is 52.4% (active).

As for `COc1ccc(C(=O)Nc2ccc(CN3CCOCC3)cc2)cc1Br`, the inhibition is 3% (inactive).

In the case of `Cc1cc(Cl)cc(Cl)c1OCC(=O)NCc1ccco1`, the inhibition is -1.4% (inactive).

On to `O=C(COc1ccc(Br)cc1Cl)c1ccc[nH]1`, for which the inhibition is 24.7% (inactive).

Consider `COc1ccc(NC(=O)c2c3c(nc4ccccc24)CCC3)cc1S(=O)(=O)N1CCOCC1`, for which the inhibition was 59.4% (inactive). Besides, the inhibition under setting [1] was found to be 41.1%.

With `O=C1/C(=C/c2cccc(Br)c2)SC(=S)N1/N=C/c1cc([N+](=O)[O-])ccc1O`, the inhibition was -2.1% (inactive).

Consider `O=C1OC(c2ccc(F)cc2)=C/C1=C\c1ccc(O)cc1`, for which the inhibition was -0.4% (inactive).

On to `Cc1ccc(CSc2nnc(SCC(=O)N/N=C/C=C/c3ccco3)s2)cc1`, for which the inhibition is 35.3% (inactive).

Consider `Cc1ccc2cc(CN(C(=O)c3cccs3)c3ccccc3)c(=O)[nH]c2c1`, for which the inhibition is 4.6% (inactive).

Turning to `Cc1cccc(C)c1N1C(=O)CC(N(O)c2ccccc2)C1=O` (stereo unspecified), the inhibition is 4.8% (inactive).

Take `Cc1ccc(-c2c(C(=O)Nc3ccccc3C)c(C)[nH]c(=S)c2C#N)o1`: the inhibition was 33.2% (inactive).

As for `c1ccc2c(c1)CCN(CCCNc1nc3ccccc3n3cnnc13)C2`, the inhibition is 50.8% (active).

For `O=C(NNc1ccccc1)Nc1ccccc1F`, the inhibition is -15.6% (inactive).

As to `COc1ccc(C(NC(=O)CC(C)C)c2c(O)ccc3ccccc23)cc1` (stereo unspecified), the inhibition was 15.2% (inactive).

On to `COc1ccc(/C=C/C(=O)NC(=S)Nc2cc3oc4ccccc4c3cc2OC)cc1`, for which the inhibition was 0.7% (inactive).

Turning to `O=c1oc2ccccc2c2oc3cc(O)c(O)cc3c12`, the inhibition was 20% (inactive).

On to `CC1CCCN(C(=O)c2ccc3c(c2NCCO)C(=O)c2ccccc2C3=O)C1` (stereo unspecified), for which the inhibition was -10.5% (inactive).

Turning to `N#CC1=C2SCN(c3ccccc3)CN2C(=O)CC1c1ccccc1Cl` (stereo unspecified), the inhibition is 57.1% (inactive). Further, the inhibition under setting [1] came to 35.2%.

For the molecule `O=C(Nc1ccc(Cc2ccc(NC(=O)N3CCOCC3)cc2)cc1)N1CCOCC1`, the inhibition was 3.3% (inactive).

Turning to `COC(=O)c1c(NC(=O)COC(=O)c2ccc(O)cc2)sc2c1CCCCC2`, the inhibition was 5.8% (inactive).

`O=C(/C=C/Nc1ccccc1)c1ccccc1`: the inhibition is -0.7% (inactive).

For `CC(C)CC(=O)N1CC(C)N(C(=O)CC(C)C)CC1C` (stereo unspecified), the inhibition is 4.2% (inactive).

On to `CN(C(=S)Nc1ccc(SC(F)F)cc1)C(c1ccccc1)c1ccccc1`, for which the inhibition is -7.4% (inactive).

As to `COc1ccc(NS(=O)(=O)c2ccc3c(c2)[C@H]2C=CC[C@H]2[C@@H](c2ccc(C(=O)O)cc2)N3)cc1`, the inhibition was 20.2% (inactive).

Turning to `Cc1ccc(-c2nc3ccccc3o2)cc1NC(=O)c1ccc2c(c1)OCO2`, the inhibition was -1.5% (inactive).

Turning to `O=C(NCc1cccnc1)NC(=O)c1ccc(Cl)cc1`, the inhibition was -3% (inactive).

Regarding `COc1cc2c(cc1NC(=S)NC(=O)/C=C/c1ccc(OC)c(OC)c1)oc1ccccc12`, the inhibition was 14.5% (inactive).

On to `CC(=O)c1ccc(N2CCN(C(=O)c3ccc(Cl)c(NC4=NC5CS(=O)(=O)CC5S4)c3)CC2)cc1` (stereo unspecified), for which the inhibition was 3.4% (inactive).

As to `O=C(/C(=N/N=C/c1ccc(O)c(O)c1O)c1ccccc1)c1ccccc1`, the inhibition was 66.2% (active).

For the molecule `Nc1ccc(-c2nc3ccccc3[nH]2)cc1`, the inhibition is 5.5% (inactive).

In the case of `CC(=O)CC1(O)C(=O)Nc2ccccc21` (stereo unspecified), the inhibition was 33.4% (inactive).
